# Reference: publication PMC7862700, “An all-to-all approach to the identification of sequence-specific readers for epigenetic DNA modifications on cytosine”
# Key:
# Assay in all cases: DAPPL (digital affinity profiling via proximity ligation, sequencing); 10 mM Tris-HCl pH 7.5, 50 mM NaCl, 1 mM DTT, 4% glycerol, room temperature, 30 min; GST-TFs on glutathione beads, 16-mer random dsDNA library, 0.1% formaldehyde crosslink after washing; high values mean tight binding
# [1] = biological target: T1, FLI1 (Homo sapiens, UniProt Q01543 1-452); details: protein: recombinant; tags: N-terminal GST; dsDNA, one strand shown
# T1 sequence: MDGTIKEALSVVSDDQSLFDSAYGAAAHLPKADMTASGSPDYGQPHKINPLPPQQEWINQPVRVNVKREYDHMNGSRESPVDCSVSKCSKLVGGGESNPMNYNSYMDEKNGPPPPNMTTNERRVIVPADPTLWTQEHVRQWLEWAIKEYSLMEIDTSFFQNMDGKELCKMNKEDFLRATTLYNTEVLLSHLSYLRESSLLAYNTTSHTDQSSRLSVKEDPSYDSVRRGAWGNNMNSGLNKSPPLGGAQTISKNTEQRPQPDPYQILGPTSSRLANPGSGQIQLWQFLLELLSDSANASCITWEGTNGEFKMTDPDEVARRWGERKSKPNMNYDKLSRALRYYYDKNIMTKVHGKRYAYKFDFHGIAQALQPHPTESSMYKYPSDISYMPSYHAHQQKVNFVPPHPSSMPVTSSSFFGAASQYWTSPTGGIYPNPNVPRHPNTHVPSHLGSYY
# Summary of the method: (§1)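 Human transcription factors fused to GST were expressed in yeast, captured on glutathione beads, given DNA barcodes and pooled with a GST-only negative control. Pools were incubated with 200 nmole of a 16-mer random double-stranded DNA library in Tris/NaCl/DTT/glycerol buffer at room temperature for 30 min. They were then washed, crosslinked with 0.1% formaldehyde, proximity-ligated (BsaI/T4 ligase, 1 h, 37 °C), PCR-amplified and sequenced on an Illumina NextSeq500. Binding signal is each 6-mer's read frequency for a factor divided by its frequency for the GST control.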
# [2] = biological target: T2, ELK1 (Homo sapiens, UniProt P19419 1-428); details: protein: recombinant; tags: N-terminal GST; dsDNA, one strand shown
# T2 sequence: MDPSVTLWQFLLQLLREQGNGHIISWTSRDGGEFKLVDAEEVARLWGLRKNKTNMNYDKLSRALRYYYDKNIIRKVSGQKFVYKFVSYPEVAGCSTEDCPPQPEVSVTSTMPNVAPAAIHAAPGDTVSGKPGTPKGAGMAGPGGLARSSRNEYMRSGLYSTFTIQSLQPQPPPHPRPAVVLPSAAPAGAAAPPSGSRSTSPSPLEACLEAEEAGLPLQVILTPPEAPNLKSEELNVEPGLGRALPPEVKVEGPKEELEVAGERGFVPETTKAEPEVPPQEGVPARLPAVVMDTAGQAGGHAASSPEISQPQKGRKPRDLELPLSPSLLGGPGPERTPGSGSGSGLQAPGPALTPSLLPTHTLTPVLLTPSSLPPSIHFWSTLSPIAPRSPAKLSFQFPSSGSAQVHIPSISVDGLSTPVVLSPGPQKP
# Summary of the method: as §1
# [3] = biological target: T3, GABPA (Homo sapiens, UniProt Q06546 1-454); details: protein: recombinant; tags: N-terminal GST; dsDNA, one strand shown
# T3 sequence: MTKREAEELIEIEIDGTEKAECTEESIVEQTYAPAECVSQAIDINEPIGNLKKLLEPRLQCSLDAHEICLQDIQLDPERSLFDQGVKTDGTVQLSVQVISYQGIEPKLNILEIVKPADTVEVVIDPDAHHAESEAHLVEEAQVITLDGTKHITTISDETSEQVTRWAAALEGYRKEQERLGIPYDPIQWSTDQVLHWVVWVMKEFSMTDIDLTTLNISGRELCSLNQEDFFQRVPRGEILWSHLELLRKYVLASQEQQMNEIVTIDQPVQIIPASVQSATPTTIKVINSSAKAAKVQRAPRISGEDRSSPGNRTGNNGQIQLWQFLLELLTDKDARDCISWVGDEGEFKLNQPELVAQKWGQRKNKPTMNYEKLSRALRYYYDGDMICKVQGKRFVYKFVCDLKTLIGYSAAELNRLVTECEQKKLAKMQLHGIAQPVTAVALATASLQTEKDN
# Summary of the method: as §1
# [4] = biological target: T4, ERG (Homo sapiens, UniProt P11308 1-479); details: protein: recombinant; tags: N-terminal GST; dsDNA, one strand shown
# T4 sequence: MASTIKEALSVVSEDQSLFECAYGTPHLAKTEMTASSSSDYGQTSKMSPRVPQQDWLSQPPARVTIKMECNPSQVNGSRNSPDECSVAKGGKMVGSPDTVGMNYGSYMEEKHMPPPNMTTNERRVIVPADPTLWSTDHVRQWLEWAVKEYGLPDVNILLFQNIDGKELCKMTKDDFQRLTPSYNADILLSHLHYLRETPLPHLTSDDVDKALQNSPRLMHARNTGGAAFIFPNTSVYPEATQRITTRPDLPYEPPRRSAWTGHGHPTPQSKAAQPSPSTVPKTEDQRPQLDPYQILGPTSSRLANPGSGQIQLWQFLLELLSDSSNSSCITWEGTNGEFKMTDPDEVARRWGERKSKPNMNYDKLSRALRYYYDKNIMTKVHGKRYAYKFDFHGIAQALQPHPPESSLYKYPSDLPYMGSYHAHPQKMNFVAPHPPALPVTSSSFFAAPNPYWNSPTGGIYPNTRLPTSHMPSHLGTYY
# Summary of the method: as §1
# [5] = biological target: ELF1 (Homo sapiens, UniProt P32519 1-619); details: protein: recombinant; tags: N-terminal GST; dsDNA, one strand shown
# Sequence of ELF1 (P32519 whole entry): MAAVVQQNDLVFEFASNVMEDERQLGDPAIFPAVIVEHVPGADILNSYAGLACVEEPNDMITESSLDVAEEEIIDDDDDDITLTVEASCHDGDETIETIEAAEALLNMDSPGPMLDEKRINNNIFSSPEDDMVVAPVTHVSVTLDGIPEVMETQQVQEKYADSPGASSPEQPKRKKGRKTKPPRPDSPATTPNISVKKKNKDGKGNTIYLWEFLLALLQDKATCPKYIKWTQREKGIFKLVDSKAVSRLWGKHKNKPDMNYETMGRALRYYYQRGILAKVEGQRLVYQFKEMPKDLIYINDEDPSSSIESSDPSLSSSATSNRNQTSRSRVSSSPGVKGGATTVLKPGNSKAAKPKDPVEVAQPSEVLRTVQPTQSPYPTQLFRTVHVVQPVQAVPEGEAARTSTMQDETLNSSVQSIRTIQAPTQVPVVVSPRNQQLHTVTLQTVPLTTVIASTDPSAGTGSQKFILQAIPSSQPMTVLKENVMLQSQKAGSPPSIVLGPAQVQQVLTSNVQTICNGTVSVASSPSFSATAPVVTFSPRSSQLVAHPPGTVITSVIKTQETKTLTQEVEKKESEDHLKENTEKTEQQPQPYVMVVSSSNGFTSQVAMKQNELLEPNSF
# Summary of the method: as §1
# [6] = biological target: T5, EHF (Homo sapiens, UniProt Q9NZC4 1-300); details: protein: recombinant; tags: N-terminal GST; dsDNA, one strand shown
# T5 sequence: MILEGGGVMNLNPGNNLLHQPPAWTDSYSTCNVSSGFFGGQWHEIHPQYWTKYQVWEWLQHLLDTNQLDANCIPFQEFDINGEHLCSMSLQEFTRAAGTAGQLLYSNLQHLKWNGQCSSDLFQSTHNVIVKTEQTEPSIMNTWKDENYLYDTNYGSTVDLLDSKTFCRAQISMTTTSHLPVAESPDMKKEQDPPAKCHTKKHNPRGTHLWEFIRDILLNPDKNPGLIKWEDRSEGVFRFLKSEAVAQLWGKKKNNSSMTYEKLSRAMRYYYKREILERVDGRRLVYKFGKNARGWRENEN
# Summary of the method: as §1
# [7] = biological target: SPI1 (Homo sapiens, UniProt P17947 1-270); details: protein: recombinant; tags: N-terminal GST; dsDNA, one strand shown
# Summary of the method: as §1
# [8] = biological target: SPIB (Homo sapiens, UniProt Q01892 1-262); details: protein: recombinant; tags: N-terminal GST; dsDNA, one strand shown
# Sequence of SPIB (Q01892 whole entry): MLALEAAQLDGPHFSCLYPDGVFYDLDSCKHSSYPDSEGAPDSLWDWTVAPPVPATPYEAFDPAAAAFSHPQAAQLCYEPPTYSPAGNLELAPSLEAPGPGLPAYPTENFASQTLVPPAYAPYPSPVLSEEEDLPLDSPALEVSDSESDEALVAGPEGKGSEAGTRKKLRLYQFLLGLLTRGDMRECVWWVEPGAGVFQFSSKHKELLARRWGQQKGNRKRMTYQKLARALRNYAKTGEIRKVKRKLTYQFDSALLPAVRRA
# Summary of the method: as §1
# [9] = biological target: T6, ELK3 (Homo sapiens, UniProt P41970 1-407); details: protein: recombinant; tags: N-terminal GST; dsDNA, one strand shown
# T6 sequence: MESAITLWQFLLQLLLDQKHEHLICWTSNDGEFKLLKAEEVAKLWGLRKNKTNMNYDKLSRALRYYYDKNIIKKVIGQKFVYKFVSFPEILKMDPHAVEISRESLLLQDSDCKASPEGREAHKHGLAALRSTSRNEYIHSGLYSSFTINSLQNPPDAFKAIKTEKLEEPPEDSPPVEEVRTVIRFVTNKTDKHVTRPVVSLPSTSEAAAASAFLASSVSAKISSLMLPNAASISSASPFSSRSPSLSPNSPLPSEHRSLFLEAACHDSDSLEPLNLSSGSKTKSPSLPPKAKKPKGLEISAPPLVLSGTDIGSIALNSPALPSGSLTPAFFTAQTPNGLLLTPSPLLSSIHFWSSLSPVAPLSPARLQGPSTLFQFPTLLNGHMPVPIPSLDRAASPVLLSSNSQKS
# Summary of the method: as §1
# [10] = biological target: T7, FEV (Homo sapiens, UniProt Q99581 1-238); details: protein: recombinant; tags: N-terminal GST; dsDNA, one strand shown
# T7 sequence: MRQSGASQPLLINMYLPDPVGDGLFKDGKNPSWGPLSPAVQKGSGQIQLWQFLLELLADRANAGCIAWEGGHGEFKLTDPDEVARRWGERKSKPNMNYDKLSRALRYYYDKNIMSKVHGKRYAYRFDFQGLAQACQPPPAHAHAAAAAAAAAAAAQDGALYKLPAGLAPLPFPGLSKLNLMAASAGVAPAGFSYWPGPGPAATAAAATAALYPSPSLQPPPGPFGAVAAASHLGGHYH
# Summary of the method: as §1
# [11] = biological target: ETV5 (Homo sapiens, UniProt P41161 1-510); details: protein: recombinant; tags: N-terminal GST; dsDNA, one strand shown
# Sequence of ETV5 (P41161 whole entry): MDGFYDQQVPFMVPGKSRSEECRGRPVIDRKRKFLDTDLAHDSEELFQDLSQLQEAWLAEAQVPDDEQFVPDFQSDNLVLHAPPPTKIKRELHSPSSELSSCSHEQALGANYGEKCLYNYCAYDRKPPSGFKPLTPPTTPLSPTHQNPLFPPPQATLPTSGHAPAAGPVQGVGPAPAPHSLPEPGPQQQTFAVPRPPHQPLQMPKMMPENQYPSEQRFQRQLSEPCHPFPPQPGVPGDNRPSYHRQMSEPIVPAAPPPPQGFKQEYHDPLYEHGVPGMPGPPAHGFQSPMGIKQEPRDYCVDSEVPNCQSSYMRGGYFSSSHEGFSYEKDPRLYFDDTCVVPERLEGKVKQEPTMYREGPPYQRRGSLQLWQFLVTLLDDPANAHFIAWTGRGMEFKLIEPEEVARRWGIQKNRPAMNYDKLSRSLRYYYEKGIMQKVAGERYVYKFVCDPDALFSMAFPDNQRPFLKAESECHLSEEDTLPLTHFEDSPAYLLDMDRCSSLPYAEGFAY
# Summary of the method: as §1
# [12] = biological target: HSF1 (Homo sapiens, UniProt Q00613 1-529); details: protein: recombinant; tags: N-terminal GST; chain copies: 3; dsDNA, one strand shown
# Sequence of HSF1 (Q00613 whole entry): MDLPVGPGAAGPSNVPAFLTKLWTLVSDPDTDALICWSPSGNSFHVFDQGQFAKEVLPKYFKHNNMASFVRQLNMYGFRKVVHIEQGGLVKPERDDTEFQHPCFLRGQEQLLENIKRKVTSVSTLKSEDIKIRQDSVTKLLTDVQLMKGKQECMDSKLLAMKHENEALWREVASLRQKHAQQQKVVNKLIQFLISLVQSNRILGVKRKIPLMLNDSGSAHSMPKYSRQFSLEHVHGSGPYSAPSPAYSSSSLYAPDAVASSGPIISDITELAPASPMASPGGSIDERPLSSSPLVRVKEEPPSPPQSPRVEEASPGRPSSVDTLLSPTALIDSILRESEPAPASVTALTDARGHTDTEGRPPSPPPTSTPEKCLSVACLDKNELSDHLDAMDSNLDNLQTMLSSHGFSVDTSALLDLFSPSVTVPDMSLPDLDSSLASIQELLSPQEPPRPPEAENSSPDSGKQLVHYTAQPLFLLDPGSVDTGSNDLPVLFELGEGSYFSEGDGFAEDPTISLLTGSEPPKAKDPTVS
# Summary of the method: as §1
# [13] = biological target: T8, SPIC (Homo sapiens, UniProt Q8N5J4 1-248); details: protein: recombinant; tags: N-terminal GST; dsDNA, one strand shown
# T8 sequence: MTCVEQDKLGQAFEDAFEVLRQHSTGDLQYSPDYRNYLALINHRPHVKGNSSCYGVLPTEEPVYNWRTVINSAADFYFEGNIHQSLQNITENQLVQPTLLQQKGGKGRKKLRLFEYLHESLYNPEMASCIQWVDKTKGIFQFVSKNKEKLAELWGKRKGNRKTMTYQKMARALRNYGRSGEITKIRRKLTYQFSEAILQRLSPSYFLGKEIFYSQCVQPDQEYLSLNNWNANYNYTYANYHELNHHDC
# Summary of the method: as §1
# [14] = biological target: ELF4 (Homo sapiens, UniProt Q99607 1-663); details: protein: recombinant; tags: N-terminal GST; dsDNA, one strand shown
# Sequence of ELF4 (Q99607 whole entry): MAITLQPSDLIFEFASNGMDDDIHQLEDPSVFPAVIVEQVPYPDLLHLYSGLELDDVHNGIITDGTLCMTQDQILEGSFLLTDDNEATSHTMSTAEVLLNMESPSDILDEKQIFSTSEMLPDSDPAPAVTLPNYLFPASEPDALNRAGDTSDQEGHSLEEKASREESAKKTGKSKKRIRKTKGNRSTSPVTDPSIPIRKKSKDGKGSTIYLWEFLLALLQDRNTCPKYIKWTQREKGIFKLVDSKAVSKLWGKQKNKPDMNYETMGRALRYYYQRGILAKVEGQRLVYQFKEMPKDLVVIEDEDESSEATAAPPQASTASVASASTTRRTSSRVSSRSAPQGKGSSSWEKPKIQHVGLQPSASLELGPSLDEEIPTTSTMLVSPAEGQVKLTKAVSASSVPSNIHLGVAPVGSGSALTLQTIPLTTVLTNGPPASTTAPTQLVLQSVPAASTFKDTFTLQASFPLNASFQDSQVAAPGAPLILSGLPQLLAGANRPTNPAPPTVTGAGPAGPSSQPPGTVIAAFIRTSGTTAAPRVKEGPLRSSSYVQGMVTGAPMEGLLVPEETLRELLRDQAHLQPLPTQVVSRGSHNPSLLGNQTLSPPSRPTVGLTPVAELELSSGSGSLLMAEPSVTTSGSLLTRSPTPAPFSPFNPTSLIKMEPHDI
# Summary of the method: as §1
# [15] = biological target: T9, ELK4 (Homo sapiens, UniProt P28324-2 1-405); details: protein: recombinant; tags: N-terminal GST; dsDNA, one strand shown
# T9 sequence: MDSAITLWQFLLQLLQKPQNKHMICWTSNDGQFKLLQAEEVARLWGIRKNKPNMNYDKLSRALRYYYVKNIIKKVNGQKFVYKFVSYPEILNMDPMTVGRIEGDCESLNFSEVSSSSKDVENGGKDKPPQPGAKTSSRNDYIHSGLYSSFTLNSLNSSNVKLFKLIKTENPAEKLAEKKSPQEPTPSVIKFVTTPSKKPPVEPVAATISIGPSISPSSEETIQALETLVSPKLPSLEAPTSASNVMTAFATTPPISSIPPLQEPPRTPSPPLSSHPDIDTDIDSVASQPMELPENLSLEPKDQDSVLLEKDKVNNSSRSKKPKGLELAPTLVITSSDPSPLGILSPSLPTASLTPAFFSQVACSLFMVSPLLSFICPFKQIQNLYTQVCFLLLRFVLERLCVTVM
# Summary of the method: as §1
# [16] = biological target: T10, ETV2 (Homo sapiens, UniProt O00321 1-342); details: protein: recombinant; tags: N-terminal GST; dsDNA, one strand shown
# T10 sequence: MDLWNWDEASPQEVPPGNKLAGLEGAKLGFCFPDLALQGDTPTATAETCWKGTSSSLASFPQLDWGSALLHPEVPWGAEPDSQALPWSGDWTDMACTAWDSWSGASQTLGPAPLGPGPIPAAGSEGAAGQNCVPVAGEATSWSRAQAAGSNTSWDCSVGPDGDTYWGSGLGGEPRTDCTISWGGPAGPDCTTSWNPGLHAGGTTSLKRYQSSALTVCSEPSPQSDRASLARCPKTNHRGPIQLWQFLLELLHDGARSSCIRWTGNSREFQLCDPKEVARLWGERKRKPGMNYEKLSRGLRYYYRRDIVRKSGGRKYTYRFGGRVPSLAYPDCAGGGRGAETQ
# Summary of the method: as §1
# [17] = biological target: T11, ELF3 (Homo sapiens, UniProt P78545 1-371); details: protein: recombinant; tags: N-terminal GST; dsDNA, one strand shown
# T11 sequence: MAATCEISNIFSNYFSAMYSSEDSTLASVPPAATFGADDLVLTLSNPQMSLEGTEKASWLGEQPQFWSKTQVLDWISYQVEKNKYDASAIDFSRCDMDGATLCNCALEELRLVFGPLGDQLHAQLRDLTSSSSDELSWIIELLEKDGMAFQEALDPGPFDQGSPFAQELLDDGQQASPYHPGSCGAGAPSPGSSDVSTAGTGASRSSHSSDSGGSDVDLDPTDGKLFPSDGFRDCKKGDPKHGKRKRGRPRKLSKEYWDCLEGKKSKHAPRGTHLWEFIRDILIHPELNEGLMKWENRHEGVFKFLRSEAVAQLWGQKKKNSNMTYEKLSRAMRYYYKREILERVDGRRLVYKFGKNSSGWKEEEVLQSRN
# Summary of the method: as §1
# [18] = biological target: CRX (Homo sapiens, UniProt O43186 1-299); details: protein: recombinant; tags: N-terminal GST; dsDNA, one strand shown
# Sequence of CRX (O43186 whole entry): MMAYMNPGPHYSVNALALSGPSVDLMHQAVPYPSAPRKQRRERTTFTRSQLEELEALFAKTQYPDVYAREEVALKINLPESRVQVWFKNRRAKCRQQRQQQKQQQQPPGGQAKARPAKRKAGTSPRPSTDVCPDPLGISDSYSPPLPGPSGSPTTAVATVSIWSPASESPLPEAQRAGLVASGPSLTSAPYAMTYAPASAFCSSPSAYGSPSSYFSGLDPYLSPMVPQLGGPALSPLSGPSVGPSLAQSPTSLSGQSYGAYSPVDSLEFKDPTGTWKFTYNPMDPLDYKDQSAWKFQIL
# Summary of the method: as §1
# [19] = biological target: ETV1 (Homo sapiens, UniProt P50549 1-477); details: protein: recombinant; tags: N-terminal GST; dsDNA, one strand shown
# Sequence of ETV1 (P50549 whole entry): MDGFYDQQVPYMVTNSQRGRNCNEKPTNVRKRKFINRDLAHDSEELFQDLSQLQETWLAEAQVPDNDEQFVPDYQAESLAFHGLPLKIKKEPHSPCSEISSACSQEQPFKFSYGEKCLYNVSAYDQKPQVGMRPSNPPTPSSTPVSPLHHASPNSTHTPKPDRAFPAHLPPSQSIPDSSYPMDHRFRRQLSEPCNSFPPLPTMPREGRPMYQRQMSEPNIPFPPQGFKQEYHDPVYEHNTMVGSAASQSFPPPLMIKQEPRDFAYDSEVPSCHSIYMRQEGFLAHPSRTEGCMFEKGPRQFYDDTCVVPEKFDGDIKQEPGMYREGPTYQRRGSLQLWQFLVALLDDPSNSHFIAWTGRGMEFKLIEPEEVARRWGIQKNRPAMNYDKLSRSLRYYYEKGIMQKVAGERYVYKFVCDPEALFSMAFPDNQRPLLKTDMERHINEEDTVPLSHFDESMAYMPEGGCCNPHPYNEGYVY
# Summary of the method: as §1
sequence,measurement,setting,value
TTTGAT,binding signal,[1],"1.37 fold enrichment (6-mer frequency, TF over GST control)"
same,binding signal,[2],"1.36 fold enrichment (6-mer frequency, TF over GST control)"
same,binding signal,[3],"1.26 fold enrichment (6-mer frequency, TF over GST control)"
same,binding signal,[4],"1.3 fold enrichment (6-mer frequency, TF over GST control)"
same,binding signal,[5],"1.23 fold enrichment (6-mer frequency, TF over GST control)"
same,binding signal,[6],"1.25 fold enrichment (6-mer frequency, TF over GST control)"
same,binding signal,[7],"1.22 fold enrichment (6-mer frequency, TF over GST control)"
same,binding signal,[8],"1.31 fold enrichment (6-mer frequency, TF over GST control)"
same,binding signal,[9],"1.12 fold enrichment (6-mer frequency, TF over GST control)"
same,binding signal,[10],"1.17 fold enrichment (6-mer frequency, TF over GST control)"
same,binding signal,[11],"1.23 fold enrichment (6-mer frequency, TF over GST control)"
same,binding signal,[12],"1.37 fold enrichment (6-mer frequency, TF over GST control)"
same,binding signal,[13],"1.26 fold enrichment (6-mer frequency, TF over GST control)"
same,binding signal,[14],"1.22 fold enrichment (6-mer frequency, TF over GST control)"
same,binding signal,[15],"1.2 fold enrichment (6-mer frequency, TF over GST control)"
same,binding signal,[16],"1.22 fold enrichment (6-mer frequency, TF over GST control)"
same,binding signal,[17],"1.18 fold enrichment (6-mer frequency, TF over GST control)"
same,binding signal,[18],"1.6 fold enrichment (6-mer frequency, TF over GST control)"
same,binding signal,[19],"1.25 fold enrichment (6-mer frequency, TF over GST control)"
